Molecules are shown by their SMILES. Records with an inconclusive call do not appear. The source made the active and inactive calls. Cut-off not given; nearly all actives show IC50 up to about 30 µM.

The IC50 is the concentration at which inhibition is half-maximal.

The nature of this experiment: growth inhibition of DIPG cells – cell-based, MIPE5.0 library, qHTS (AID 1347068).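 On IC50: cells exposed to compound for 48 hours before viability readout.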 The following applies: SU-DIPG-XXV viability.
As for `CNCCn1c(=O)c2cc(OC)c(OC)cc2c2cnc3cc4c(cc3c21)OCO4`, the outcome was inactive. `NS(=O)(=O)NCCNc1nonc1C(=Nc1ccc(F)c(Br)c1)NO`: the compound was called inactive. With `C=CC(=O)N1CCC(Oc2cc3c(Nc4ccc(Cl)c(Cl)c4F)ncnc3cc2OC)CC1`, the IC50 is 16.6 µM (active). For the compound `NC(=O)/C(=C/n1cnc(-c2cc(C(F)(F)F)cc(C(F)(F)F)c2)n1)c1cncnc1`, the IC50 was 3.32 µM (active). The same measure, in the same setting: to `C=C1C(=O)O[C@H]2C[C@H](C)C(/C=C/C(C)=O)=CC[C@H]12` belongs 7.42 µM (active); to `O=C1NC(=O)C(c2cnc3ccccn23)=C1c1cn2c3c(cc(F)cc13)CN(C(=O)N1CCCCC1)CC2`, 20.9 µM (active). As for `O=C(NC[C@H](O)CN1CCc2ccccc2C1)c1cc(NC2COC2)ncn1`, the call was inactive. Same read-out and setting: to `C[C@@H]1CC(=O)Nc2cccc(-c3cnn(C(C)(C)C)c3)c2N1` belongs “inactive”. `C[C@@H](Oc1cc(C(=O)Nc2ccc(C(=O)N3CCN(C)CC3)cc2)nnc1N)c1c(Cl)ccc(F)c1Cl`: the IC50 was 7.42 µM (active).

For `CC(C)N(CCCNC(=O)Nc1ccc(C(C)(C)C)cc1)C[C@H]1O[C@@H](n2ccc3c(N)ncnc32)[C@H](O)[C@@H]1O`, the compound was classed as inactive.

As to `Cc1cc(Oc2ccc3nc(COc4ccc(CC5SC(=O)NC5=O)cc4)n(C)c3c2)cc(C)c1N` (stereo unspecified), the result was inactive. As for `OC1CCC([C@H](O)C[C@H]2c3c(F)cccc3-c3cncn32)CC1` (stereo partly specified), the result was inactive. Regarding `Cn1cc(-c2ccc(S(=O)(=O)n3ccc(/C=C/C(=O)Nc4ccccc4N)c3)cc2)cn1`, the IC50 was 5.9 µM (active).

As to `Cc1ccc(NC(=O)Nc2nnc(Sc3ncnc4cc(OCCCN5CCOCC5)ccc34)s2)cc1`, the result was inactive. Same read-out and setting: to `Cc1[nH]c(/C=C2\C(=O)Nc3ccc(F)cc32)c(C)c1C(=O)NC[C@H](O)CN1CCOCC1` belongs “inactive”. As for `CN1CCN(Cc2ccc(Nc3ncc(Cl)c(Nc4ccccc4S(=O)(=O)N(C)C)n3)cc2)CC1`, the IC50 is 0.382 µM (active). For the compound `O=S(=O)(Nc1ccc(-c2cccnc2)c2cccnc12)c1cccc(C(F)(F)F)c1`, the compound was called inactive.

In the case of `COc1cccc2c1C(=O)c1c(O)c3c(c(O)c1C2=O)C[C@@](O)(/C(CO)=N/NC(=O)CCCCCN1C(=O)C=CC1=O)C[C@@H]3O[C@H]1C[C@H](N)[C@H](O)[C@H](C)O1`, the IC50 was 18.6 µM (active).

For the compound `CC(C)(C)C(=O)CN1C(=O)[C@H](NC(=O)Nc2cccc(C(=O)O)c2)CN(C2CCCCC2)c2ccccc21`, the compound was classed as inactive. Same read-out and setting: to `CC(C)(NS(=O)(=O)c1ccc2c(Cl)cnc(N=C(N)N)c2c1)C(=O)O` belongs “inactive”. As for `COC(=O)N(C)c1c(N)nc(-c2nn(Cc3ccccc3F)c3ncccc23)nc1N`, the outcome was inactive.

`C[C@H]1CN(C[C@H](Cc2ccccc2)C(=O)NCC(=O)O)CC[C@@]1(C)c1cccc(O)c1`: the compound was called inactive. Turning to `NC[C@@](O)(c1ccc(Cl)cc1)c1ccc(-c2cn[nH]c2)cc1`, the IC50 is 23.5 µM (active).

For `COc1cc2c3c(n(CCCNCCO)c(=O)c2cc1OC)-c1cc2c(cc1C3=O)OCO2`, the IC50 was 9.34 µM (active).

In the case of `CCN1CCN(Cc2ccc(NC(=O)Nc3ccc(Oc4cc(NC)ncn4)cc3)cc2C(F)(F)F)CC1`, the IC50 was 7.42 µM (active). The same measure, in the same setting: to `Cc1cc(OCCCc2c3n(c4c(-c5c(C)nn(C)c5C)c(Cl)ccc24)[C@H](C)CN(c2cn(C)c4ccc(C(=O)O)cc24)C3=O)cc(C)c1Cl` belongs 3.72 µM (active).
